Test results reported in PubChem BioAssay (NCI).
Compounds without any hit were thinned out: in the full panel of roughly 83,000, 20% have a hit.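 Treatment: one concentration, 48 hours, 96-well format. Scoring: percent growth, with anything below 10 considered active.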 Active and inactive are the calls of the source.

Legend:
Experiment in all cases: NCI-60 one-dose screen, 48 h (100 = growth as untreated, 0 = no growth, -100 = all killed)
Details in all cases: 10 µM unless noted
T-47D breast = tested on: T-47D breast
BT-549 breast = tested on: BT-549 breast
MDA-MB-435 melanoma = tested on: MDA-MB-435 melanoma
SW-620 colon = tested on: SW-620 colon
MCF7 breast = tested on: MCF7 breast
HCT-116 colon = tested on: HCT-116 colon
HCC-2998 colon = tested on: HCC-2998 colon
KM12 colon = tested on: KM12 colon

Measured: growth

CCN(CC)CCCNC(=O)c1c2c(n3ccccc13)C(=O)c1ncccc1C2=O
active: T-47D breast -64.4% | BT-549 breast -6.67% | MDA-MB-435 melanoma -58.7% | SW-620 colon -47% | MCF7 breast -52.9% | HCT-116 colon -70.5% | HCC-2998 colon -72.5% | KM12 colon -13.2%

C#Cc1c(I)n(C2OC(CO[Si](C)(C)C(C)(C)C)C3OC(C)(C)OC32)c(=O)[nH]c1=O (stereo not given)
inactive: BT-549 breast 98.5% | MDA-MB-435 melanoma 81.2% | MCF7 breast 42.1% | KM12 colon 105%
active: T-47D breast -69.3% | SW-620 colon -98.3% | HCT-116 colon -49.6% | HCC-2998 colon -75.7%

C=C(C[n+]1ccccc1)[C@@H]1CC[C@]2(C(=O)OC)CC[C@]3(C)[C@H](CC[C@@H]4[C@@]5(C)CCC(=O)C(C)(C)[C@@H]5CC[C@]43C)[C@@H]12
inactive: T-47D breast 81.4% | BT-549 breast 72.8% | MDA-MB-435 melanoma 77.6% | SW-620 colon 89% | MCF7 breast 82.9% | HCT-116 colon 96.9% | HCC-2998 colon 90.9% | KM12 colon 78.4%

Cc1ccc(NC(=O)c2ccc(Nc3ncnc4c3cnn4-c3cccc(F)c3)cc2)cc1
inactive: T-47D breast 92.6% | BT-549 breast 99.7% | MDA-MB-435 melanoma 100% | SW-620 colon 101% | MCF7 breast 96.5% | HCT-116 colon 101% | HCC-2998 colon 107% | KM12 colon 102%

COc1cc(C(=O)c2c(-c3ccccc3)oc3ccccc23)cc(OC)c1O
active: MDA-MB-435 melanoma -30.9%
inactive: T-47D breast 28.7% | BT-549 breast 47.4% | SW-620 colon 14.6% | MCF7 breast 21.8% | HCT-116 colon 30.7% | HCC-2998 colon 78.4% | KM12 colon 27.7%

Cc1cc(=O)oc2cc(Oc3nc(-c4ccccc4)cn4c(-c5ccccc5)cnc34)ccc12
inactive: T-47D breast 38.5% | BT-549 breast 82.6% | MDA-MB-435 melanoma 72.1% | SW-620 colon 88.3% | MCF7 breast 50.5% | HCT-116 colon 39.3% | HCC-2998 colon 81% | KM12 colon 75.5%

CCOC(=O)CCC(=O)P(=O)(O)O
inactive: T-47D breast 98.6% | BT-549 breast 101% | MDA-MB-435 melanoma 125% | SW-620 colon 96.5% | MCF7 breast 110% | HCT-116 colon 86.2% | HCC-2998 colon 99.8% | KM12 colon 112%

CC1=C(C(=O)OCc2ccccc2)C(c2ccc3c(c2)OCO3)n2c(nc3ccccc32)N1 (stereo not given)
active: MDA-MB-435 melanoma -35.4%
inactive: T-47D breast 40.9% | BT-549 breast 50.5% | SW-620 colon 17.6% | MCF7 breast 20.6% | HCT-116 colon 18.8% | HCC-2998 colon 56.4% | KM12 colon 17.3%

O=c1ccc2nc(-c3ccccc3)nn(-c3ccccn3)c-2c1
inactive: BT-549 breast 108% | MDA-MB-435 melanoma 94.6% | HCT-116 colon 42.7% | HCC-2998 colon 103% | KM12 colon 104%
active: T-47D breast -40.9% | SW-620 colon -46.2% | MCF7 breast -37.1%

[2H]C([2H])([2H])Oc1ccc(/C=C/C(=O)/C=C(O)/C=C/c2ccc(OC([2H])([2H])[2H])c(OC([2H])([2H])[2H])c2)cc1OC([2H])([2H])[2H]
inactive: T-47D breast 21.8% | BT-549 breast 34.4% | MDA-MB-435 melanoma 12.3% | SW-620 colon 27.4% | HCC-2998 colon 76.4% | KM12 colon 30.6%
active: MCF7 breast 4.59% | HCT-116 colon 5.1%

CN1CCN(CCCNC(=O)c2c3c(n4ccccc24)C(=O)c2ncccc2C3=O)CC1
active: T-47D breast -4.38% | MDA-MB-435 melanoma -81.1% | SW-620 colon -5.63% | MCF7 breast -43.8% | HCT-116 colon -16.4% | HCC-2998 colon -32.2%
inactive: BT-549 breast 54.8% | KM12 colon 11.3%

Cc1c2ccncc2c(C)c2c1c1ccccc1n2CCCCCC(=O)O
inactive: T-47D breast 86.5% | BT-549 breast 89.4% | MDA-MB-435 melanoma 99.2% | SW-620 colon 82.4% | MCF7 breast 77.6% | HCT-116 colon 75.8% | HCC-2998 colon 104% | KM12 colon 82.3%

O=C(Nc1ccc2c(c1)-c1ccccc1C2)C1CC(=O)N(c2ccc3c(c2)OCO3)C1 (stereo not given)
inactive: T-47D breast 52.8% [50 µM] | BT-549 breast 80.3% [50 µM] | MDA-MB-435 melanoma 70.7% [50 µM] | SW-620 colon 75.2% [50 µM] | MCF7 breast 65.6% [50 µM] | HCT-116 colon 36.8% [50 µM] | HCC-2998 colon 81% [50 µM] | KM12 colon 51.2% [50 µM]

NCCCCCNc1noc(Cc2c[nH]c3cc(Br)ccc23)n1
active: MDA-MB-435 melanoma -37%
inactive: T-47D breast 25.9% | BT-549 breast 44.9% | SW-620 colon 18.6% | MCF7 breast 21.8% | HCT-116 colon 23% | HCC-2998 colon 64% | KM12 colon 23.9%

CCOC(=O)CC1C(CNC(=O)NC)OC(n2cnc3c(NC(=O)Nc4ccccc4)ncnc32)C1O[Si](C)(C)C(C)(C)C (stereo not given)
inactive: T-47D breast 27.1% | BT-549 breast 81.6% | MDA-MB-435 melanoma 53.6% | SW-620 colon 71.2% | MCF7 breast 18.1% | HCT-116 colon 16.7% | HCC-2998 colon 61.8% | KM12 colon 43.4%

COc1ccc(/C=C\c2cc(OC)c(OC)c(OC)c2)cc1OCC(=O)Nc1nc2ccccc2s1
inactive: T-47D breast 18.5% | BT-549 breast 38.7% | SW-620 colon 30% | HCC-2998 colon 35.6%
active: MDA-MB-435 melanoma -2.64% | MCF7 breast 9.7% | HCT-116 colon 5.14% | KM12 colon 5.76%

O=[N+]([O-])c1ccc(N/N=C\c2cc(Cl)ccc2O)nc1
inactive: T-47D breast 25.4% | BT-549 breast 42.4% | MDA-MB-435 melanoma 48.7% | SW-620 colon 32.4% | MCF7 breast 16% | HCT-116 colon 16.7% | HCC-2998 colon 42% | KM12 colon 29%

C=CCOC(=O)C1=C(C)N(CC)C(=O)N(CC)C1c1c(Cl)n(C)c2ccccc12 (stereo not given)
inactive: T-47D breast 87.6% | BT-549 breast 89.9% | MDA-MB-435 melanoma 89.1% | SW-620 colon 84.6% | MCF7 breast 79% | HCT-116 colon 85.8% | HCC-2998 colon 78% | KM12 colon 68.6%

CCOC(=O)c1cc(C(=O)c2cc(OC)cc(OC)c2)n2ccccc12
active: MDA-MB-435 melanoma -4.66%
inactive: T-47D breast 49.3% | BT-549 breast 35.7% | SW-620 colon 28.2% | MCF7 breast 22.3% | HCT-116 colon 12.2% | HCC-2998 colon 54.7% | KM12 colon 24.2%

CNC(=O)c1cc(Oc2cccc3nc(NC(=O)Nc4ccc(F)cc4F)ccc23)ccn1
active: HCT-116 colon -33.1%
inactive: T-47D breast 21% | BT-549 breast 45.5% | MDA-MB-435 melanoma 32.6% | SW-620 colon 59.7% | MCF7 breast 37.8% | HCC-2998 colon 70.2% | KM12 colon 57.7%

CN1CC(c2ccccc2)C(C(=O)c2ccc(Br)cc2)C12C(=O)Nc1ccccc12 (stereo not given)
inactive: T-47D breast 81.5% | BT-549 breast 111% | MDA-MB-435 melanoma 106% | SW-620 colon 95.4% | MCF7 breast 98.5% | HCT-116 colon 86.3% | HCC-2998 colon 99.7% | KM12 colon 101%

Cc1c(C)c2c(c(C)c1OC(=O)CCC(=O)[O-])CCC(C)(CCCCCCCCCCC[P+](c1ccccc1)(c1ccccc1)c1ccccc1)O2 (stereo not given)
active: T-47D breast -41.6% | BT-549 breast -60.2% | MDA-MB-435 melanoma -89% | SW-620 colon 9.14% | MCF7 breast -28.2% | HCT-116 colon -9.97% | HCC-2998 colon -70.3% | KM12 colon -87.7%

O=C(/C=C/c1cccc([N+](=O)[O-])c1)c1ccc(Nc2nc(Nc3ccc(F)cc3)nc(Nc3ccc(Cl)cc3)n2)cc1
inactive: T-47D breast 81.4% | BT-549 breast 103% | MDA-MB-435 melanoma 102% | SW-620 colon 104% | MCF7 breast 67.1% | HCT-116 colon 97.1% | HCC-2998 colon 103% | KM12 colon 105%

COc1cc(C(=O)/C=C/c2c(-c3cccs3)nc3sc(C)cn23)cc(OC)c1OC
active: T-47D breast 3.31% | BT-549 breast -0.944% | MDA-MB-435 melanoma -15.1% | SW-620 colon 6.94% | MCF7 breast 1.13% | HCT-116 colon 2.71% | KM12 colon -8.4%
inactive: HCC-2998 colon 20.2%

C=C(C)[C@@H]1CC[C@]2(C(=O)NC(C)=O)CC[C@]3(C)[C@H](CC[C@@H]4[C@@]5(C)CCCNC(C)(C)[C@@H]5CC[C@]43C)[C@@H]12
active: MDA-MB-435 melanoma -88.7% | SW-620 colon -50% | MCF7 breast -17.3% | HCT-116 colon -69.7% | HCC-2998 colon -58.3% | KM12 colon -2.16%
inactive: T-47D breast 17.6% | BT-549 breast 63.1%

COC(=O)[C@H](C)NC(=O)[C@@H]1CCCN1C(=O)CNC(=O)[C@H](C)N
inactive: T-47D breast 97.6% | BT-549 breast 109% | MDA-MB-435 melanoma 102% | SW-620 colon 105% | MCF7 breast 110% | HCT-116 colon 99.6% | HCC-2998 colon 106% | KM12 colon 104%

COc1cccc(CNc2nnc(C)c(C)n2)c1O
inactive: T-47D breast 94% | BT-549 breast 101% | MDA-MB-435 melanoma 111% | SW-620 colon 109% | MCF7 breast 97.3% | HCT-116 colon 100% | HCC-2998 colon 96.4% | KM12 colon 107%

CNC(=O)c1cc(Oc2ccc3nc(NC(=O)Nc4ccc(F)cc4F)sc3c2)ccn1
inactive: T-47D breast 56.5% | BT-549 breast 100% | MDA-MB-435 melanoma 62.5% | SW-620 colon 99.9% | MCF7 breast 66.8% | HCT-116 colon 20.7% | HCC-2998 colon 88.1% | KM12 colon 72.6%

CNC1=C(Br)C(=O)c2c(C(=O)OC)c(C)nc(C)c2C1=O
inactive: T-47D breast 62.8% | BT-549 breast 104% | SW-620 colon 48.2% | MCF7 breast 45.2% | HCT-116 colon 25.3% | HCC-2998 colon 69.6% | KM12 colon 62.4%
active: MDA-MB-435 melanoma -66.8%

CC(=O)OCC(=O)O[C@@H]1C[C@]2(C(C)C)O[C@@]1(C)[C@@H]1CC[C@@H](C)[C@H]1[C@@H]2OC(=O)/C=C/c1ccccc1
inactive: T-47D breast 48.6% | MDA-MB-435 melanoma 95% | SW-620 colon 104% | MCF7 breast 77.8% | HCT-116 colon 81.5% | HCC-2998 colon 101% | KM12 colon 90.2%
active: BT-549 breast 2.51%
